SMILES strings stand for the structures.

The assay concerns HepG2. In words: GSK_TCMDC: Percent inhibition of human HepG2 cell line. Test compounds present at 10uM. The format is functional.
Consider `Cc1cccc2nc(-c3cccc(-c4ccc(NC(=O)c5ccncc5)cc4)c3)[nH]c12`, for which the Inhibition – broadly, the drop in the measured response relative to a control, in per cent – is reported as 34%.
`NC(=O)c1cccc(C(=O)Nc2cccc(-c3ccc(-c4nc5ccccc5[nH]4)s3)c2)c1` gave an Inhibition of 37%.
To `CC(C)COc1ccc(Cl)cc1Cc1nc(-c2nc3ccc(N4CCN(C)CC4)nc3[nH]2)cs1.Cl` belongs 29%.
In turn, `COc1ccc(CC(=O)NC(CCN2CCC3(CCc4ccccc43)CC2)c2ccc(Cl)c(Cl)c2)cc1` (stereo not given) registered an Inhibition of 28%.
Compound `COc1c(C2CCN(CCCCNC(=O)c3ccc(-c4ccc(C#N)cc4)nc3)CC2)ccc2c1CCCC2` had an Inhibition of 54%.
In turn, `Cc1noc(C)c1C(=O)N1CCCC(c2[nH]c3c(C)cccc3c2-c2ccncc2)C1.Cl` (stereo not given) had an Inhibition of 16%.
In turn, `Cc1cc(N2CCCC2)nc(Nc2ccc(NC(=O)CC(C)C)cc2)n1` gave an Inhibition of 37%.
To `Cc1ccc(S(=O)(=O)n2cc(-c3ccnc(N)c3)c3cc(Br)cnc32)cc1` belongs 8%.
In turn, `Cc1ccc(O)c(-c2cc(C(=O)Nc3ccc(S(=O)(=O)N4CCCCCC4)cc3)[nH]n2)c1` showed an Inhibition of 25%.
To `CC1(C)CCC(C)(C)c2c1ccc(C1CCN(CCCCNC(=O)c3ccc(-c4ccc(C#N)cc4)cc3)CC1)c2OCC(N)=O` belongs 99%; to `O=C(Nc1cccc(-c2cccc(-c3nc4ccccc4[nH]3)c2)c1)c1ccncc1`, 27%.
The compound `Cc1[nH]c(C)c(-c2ccc(-c3ccc(C(F)(F)F)cc3C(F)(F)F)nc2)c(=O)c1Br` displayed an Inhibition of 30%.
`CC(O)C1CCCCN1C(=O)c1ccc(-c2ccc(-c3nc4ccccc4[nH]3)s2)cc1` (stereo not given) came in with an Inhibition of 33%.
To `O=C(Nc1nc2cc(S(=O)(=O)NCCc3ccc(F)cc3)ccc2n1CCCn1ccnc1)c1ccc(Cl)cc1.O=C(O)C(F)(F)F` belongs 18%.
`CC(C)(C)c1ccc(NC(=O)c2cccc(CN3CCN(Cc4cccc(O)c4)CC3)c2)cc1.O=C(O)C(F)(F)F` came in with an Inhibition of 28%.
Turning to `Cl.Nc1ncnc2occ(-c3ccc(NC(=O)Nc4cc(C(F)(F)F)ccc4F)cc3)c12` [GW770249A], the Inhibition is listed as 57%.
To `Cc1cc(NC(=O)NCCN2CCC(NC(=O)c3ccc(F)cc3)CC2)c2ccccc2n1` belongs 0%.
In the case of `CN1CCN(Cc2ccc(-c3ccc4c(Nc5ccc(Cl)cc5F)ccnc4c3)o2)CC1`, the Inhibition came out at 47%.
Turning to `COc1ccc(CN2CCC(N3CCc4cc(NC(=O)c5cc(C)on5)ccc43)C2)cc1Cl` (stereo not given), the Inhibition is listed as 15%.
Under `COc1ccc2c(c1)CCCC2NCCCCNC(=O)c1ccc(NC(=O)c2ccc(Cl)cc2)cc1` (stereo not given) stands 27%; under `COc1ccc2c(c1)ncn2-c1cc(OCc2ccncc2Br)c(C(N)=O)s1`, 14%; under `CC1(C)[C@H]2CC[C@@H](CNc3nc(NCCc4c[nH]cn4)nc(NCc4cc(F)ccc4F)n3)[C@@H]1C2`, 0%.
To `Cc1ccc(Nc2nccc(NCC(O)c3cccc(C)c3)n2)cc1` (stereo not given) belongs 22%.
`COc1cc(Cc2cnc(N)nc2N)cc(CC(C)O)c1O` (stereo not given): the Inhibition came out at 0%.
`COc1ccc(-c2cc(C(=O)N[C@@H](CC3CCCCC3)C(=O)NC3CCCc4ccccc43)ccc2O)cc1` (stereo not given in full) displayed an Inhibition of 7%.
For `Oc1cccc(Nc2nc(NCc3ccco3)c3ccccc3n2)c1`, the Inhibition is on record as 9%.
Compound `COc1ccc2c(NN=Cc3ccc(N(C)C)cc3)ccnc2c1` gave an Inhibition of 12%.
Consider `Cc1cc(N)c2cc(NC(=O)c3ccc4ccccc4c3)ccc2n1.Cl`, for which the Inhibition is listed as 33%.
`CC(C)C[C@H]1C(=O)N[C@H](C2Cc3ccccc3C2)C(=O)N1[C@@H](C(=O)Nc1ccccc1OCc1ccccc1)c1ccc(F)cc1F` registered an Inhibition of 12%.
Take `Cl.N=C(NCCc1ccccc1Cl)c1ccc2ccccc2c1`: the Inhibition is on record as 25%.
With `CCCC(C(CC1CCC(C)CC1)C(=O)NC(CCCNc1ncccn1)C(=O)Nc1nccs1)N(O)C=O` (stereo not given), the Inhibition is reported as 10%.
On to `CC(CN(C)C)C(=O)Nc1cccc(-c2cccc(-c3nc4ccccc4[nH]3)c2)c1` (stereo not given), for which the Inhibition amounted to 42%.
Compound `Cn1cncc1C(=O)Nc1cccc(-c2ccc(-c3nc4ccccc4[nH]3)s2)c1` yielded an Inhibition of 0%.
In turn, `O=C(Nc1cccnc1)c1ccc(-c2cc3ccncc3cc2OC2CCNCC2)s1` came in with an Inhibition of 0%.
The compound `Cc1nc(-c2cccc(Nc3nccc(NCC(O)c4cccc(F)c4)n3)c2)cs1` (stereo not given) showed an Inhibition of 39%.
In turn, `COc1ccccc1NC(=O)NC1CCN(CCCCCNC(=O)/C=C/c2ccc(Cl)c(Cl)c2)CC1` displayed an Inhibition of 4%.
Turning to `O=C(/C=C/c1ccc(Cl)c(Cl)c1)N1CCC(CN2CCC(c3c[nH]c4cnccc34)CC2)CC1`, the Inhibition turned out to be 39%.
As to `C[C@H]1CN(Cc2cccc(-c3cc(CNC(=O)c4cccc(CN5CCN(C/C=C/c6ccccc6)CC5)c4)ccc3F)c2)CCN1.O=C(O)C(F)(F)F`, the Inhibition worked out at 98%.
`CC(C)Oc1cc2c(cc1NS(=O)(=O)c1ccc(-c3ccc(Cl)cc3)cc1F)CCN(C)CC2.Cl` came in with an Inhibition of 29%.
`O=C(NCCc1ccccc1F)c1cc(Br)cc(N2CCN(c3ccncc3)CC2)c1.O=C(O)C(F)(F)F`: the Inhibition was 29%.

Values taken from ChEMBL document CHEMBL1157539, “Thousands of chemical starting points for antimalarial lead identification” (Nature, 2010).
